Where “and” joins values, the source holds several entries; their conditions need not be identical. Equal entries are not always repeated. Compounds without any hit were thinned out: in the full panel of roughly 83,000, 20% have a hit.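 How to read the values: 0–100, growth inhibition (40 = 60% inhibited); 0, no net growth; -100 to 0, cell death (-40 = 40% of starting cells died; -100 = all dead).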 Calls of active or inactive are those of the source. The calls were made as follows: active = growth percent below 10; inactive = the rest.

The experiment has as its system MDA-MB-468 breast. The experiment is described as follows: NCI-60 one-dose screen, 48 h (100 = growth as untreated, 0 = no growth, -100 = all killed). As to conditions: 10 µM unless noted.
Consider `C[As](=O)(O)c1ccc(C(=O)O)cc1`, for which the growth was 99.8% (inactive).
The result for `Cc1cc(N(CCCl)CCCl)ccc1C=Nc1ccccc1-c1ccccc1` reads 2.49% (active); that for `C/C(=N/OC(=O)N(C)C)c1cc(Cl)ccc1Cl`, 102% (inactive); that for `CC(=O)OC1CCC2C3CCC4=C/C(=N/OC(=O)c5ccc(N(CCCl)CCCl)cc5)CCC4(C)C3CC(C)C12` (configuration not stated), 67.2% (inactive).
`CC(=O)c1cccc(S(=O)(=O)F)c1`: the growth was 93.6% (inactive).
As for `COc1cc(/C=C\[N+](=O)[O-])ccc1O`, the figure is 4.87% (active) and 65.1% (inactive); as for `N#C[S-].[Au+].c1ccc(CN2[CH-]N(Cc3ccccc3)C(c3ccccc3)=C2c2ccccc2)cc1`, -3.8% (active).
As for `CCOC(=O)P(=O)(OCC)OCC`, the figure is 110% (inactive).
As for `O1[As]2O[As]3O[As]1O[As](O2)O3`, the figure is -63.2% (active); as for `C[CH2][Sn]([CH2]C)([CH2]C)[NH]S(=O)(=O)c1ccc(C)cc1`, 114% (inactive); as for `CCc1ccccc1[C@@H]1C[C@]2(C)CCO[C@@H]2OO1`, 102% (inactive).
As to `CCC1(CCSC#N)C(=O)NC(=O)NC1=O`, the growth was 107% (inactive).
The result for `CC[C@H](C)[C@H](NC(=O)C12CC(NC(C)=O)(C1)C2)C(=O)N(C)[C@H](C[C@@H](OC(C)=O)c1nc(C(=O)N[C@@H](Cc2ccccc2)C[C@H](C)C(=O)OC)cs1)C(C)C` reads 5.12% (active); that for `CCCCCCCCCCCCNC(c1ccccc1)C(O)c1ccccc1` (configuration not stated), 48.5% (inactive).
As for `CC(=O)OC[C@]1(C)C=C2C(=O)[C@](C)(O)C3(CC3)C(C)=C2[C@H]1O`, the figure is -71.7% (active); as for `CC(=O)C(c1c(O)c2ccccc2oc1=O)c1cc(=O)oc2c1ccc1ccccc12` (configuration not stated), 96.6% (inactive).
As for `COC(=O)[C@@H](C)C[C@H](Cc1ccc2ccccc2c1)NC(=O)c1csc([C@@H](C[C@H](C(C)C)N(C)C(=O)[C@@H](NC(=O)[C@H]2CCCCN2C)C(C)C)OC(C)=O)n1`, the figure is 67% (inactive); as for `COC1CC2c3ccccc3C1C(C)=[N+]2C` (configuration not stated), 96.4% (inactive).
As to `O=C(CC1(O)C(=O)Nc2ccccc21)c1ccc(C(=O)NCC2CCC3(CC2)OOC2(CCCCC2)OO3)cc1` (configuration not stated), the growth was 53.7% (inactive).
In the case of `N#CC1c2ccccc2C=CN1C(=O)c1ccc(N(CCCl)CCCl)cc1` (configuration not stated), the growth was 79.7% (inactive).
The result for `CCOC(=O)N1CC1` reads 92.5% (inactive); that for `CC1(CF)NC(=O)NC1=O` (configuration not stated), 113% (inactive); that for `COc1cccc(/C=C/[N+](=O)[O-])c1`, 25.8% (inactive).
As for `CC1(C)C(C(=O)c2cn(CCCCF)c3ccccc23)C1(C)C`, the growth is 103% (inactive).
As for `C/C=C(\C)C(=O)O[C@@H]1C(O)[C@H]2OC(COC(=O)CCC(=O)CCCCCC[C@H](CCCCC)O[C@@H]3OC(C)[C@H](OC(C)=O)C(O)[C@H]3O2)[C@H]1OC(=O)/C=C/c1ccccc1` (some centres not stated), the figure is -8.84% (active); as for `Nc1nc(=S)nc(N)[nH]1`, 99.3% (inactive).
The result for `Cc1ccc(S(=O)(=O)C(Cl)(Cl)Cl)cc1` reads 99.8% (inactive).
As for `Nc1ccc(P(=O)(O)O)cc1`, the figure is 104% (inactive) and 92.6% (inactive); as for `COC(=O)[C@@H](C)C[C@H](Cc1ccccc1)NC(=O)c1csc(CC[C@H](C(C)C)N(C)C(=O)[C@@H](NC(=O)[C@H]2CCCCN2C)C(C)C)n1`, 8.45% (active); as for `CC1=C[C@H]2O[C@@H]3C[C@H]4OC(=O)/C=C\C=C\[C@H]([C@@H](C)O)OCC/C(C)=C/C(=O)OC[C@@]2(CC1)[C@]4(C)[C@]31CO1`, -63.8% (active).
As for `O=C=Nc1ccc(Br)cc1`, the growth was 83.1% (inactive).
The result for `CC(N)Cc1ccc(O)cc1` (configuration not stated) reads 107% (inactive).
As for `O=C([O][Hg][CH2]C1OCCOC1[CH2][Hg][O]C(=O)c1ccccc1)c1ccccc1` (configuration not stated), the figure is -81.5% (active).
As for `CCC(Br)(CC)C(=O)NC(N)=O`, the figure is 97.7% (inactive); as for `CN1[C@@H](CC(=O)c2ccccc2)CCC[C@H]1CC(=O)c1ccccc1`, 101% (inactive); as for `COCC1OC2OC3C(COC)OC(OC4C(COC)OC(OC5C(COC)OC(OC6C(COC)OC(OC7C(COC)OC(OC8C(COC)OC(OC1C(O)C2O)C(O)C8O)C(O)C7O)C(O)C6O)C(O)C5O)C(O)C4O)C(O)C3O` (configuration not stated) (tested in a mixture with another compound), 105% (inactive).
Consider `Cc1cc2c(cc1-c1ccnc(/C=C/C(=O)O)c1)C(C)(C)CCC2(C)C`, for which the growth was 97.1% (inactive).

The values above are taken from PubChem BioAssay (NCI).
